# This is part of a sample that, as a whole, favours compounds with a hit. Of some 83,000 tested, about 20% had one in any assay.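 96-well plates, one dose, 48 hours. Percent growth reported; active if below 10.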 Values without a mark were called inactive. Calls of active or inactive are those of the source.
# Key:
# Experiment in all cases: NCI-60 one-dose screen, 48 h (100 = growth as untreated, 0 = no growth, -100 = all killed)
# Conditions in all cases: 10 µM unless noted
# HCT-15 colon = test system: HCT-15 colon
# HT29 colon = test system: HT29 colon
# SNB-75 CNS = test system: SNB-75 CNS
# SNB-19 CNS = test system: SNB-19 CNS
# U251 CNS = test system: U251 CNS
# PC-3 prostate = test system: PC-3 prostate
# SK-MEL-5 melanoma = test system: SK-MEL-5 melanoma
# UACC-62 melanoma = test system: UACC-62 melanoma
# LOX IMVI melanoma = test system: LOX IMVI melanoma
# SK-MEL-28 melanoma = test system: SK-MEL-28 melanoma
Compound,growth (HCT-15 colon),growth (HT29 colon),growth (SNB-75 CNS),growth (SNB-19 CNS),growth (U251 CNS),growth (PC-3 prostate),growth (SK-MEL-5 melanoma),growth (UACC-62 melanoma),growth (LOX IMVI melanoma),growth (SK-MEL-28 melanoma)
Cn1c(Nc2ccc(C(F)(F)F)cc2)nc2cc(Oc3ccnc(-c4ncc(C(F)(F)F)[nH]4)c3)ccc21,21.4%,6.83% (active),61.2%,56.6%,46.3%,65.8%,39%,8.71% (active),34.1%,8.35% (active)
Cc1cccc(Cl)c1NC(=O)c1cnc(Nc2cc(N3CCOCC3)cc(S(C)(=O)=O)c2)s1,43.3%,-68% (active),-50.1% (active),40.5%,50%,44.3%,57.9%,41.3%,-58.4% (active),52.6%
C[C@@H](Oc1cc(-n2cnc3ccc(CN4CCN(C)CC4)cc32)sc1C(N)=O)c1ccccc1C(F)(F)F,6.53% (active),4.62% (active),-5.55% (active),26.1%,29.1%,32.9%,4.6% (active),51.1%,4.53% (active),38%
Nc1c(Cl)cccc1[N+](=O)[O-],104%,111%,104%,103%,103%,98.4%,104%,101%,103%,106%
CNS(=O)(=O)Nc1nccc(Cc2c(C)c3ccc(Oc4ncccn4)cc3oc2=O)c1F,63.7%,10.4%,78.1%,63.7%,54.8%,101%,23.1%,4.49% (active),25.6%,8.61% (active)
O=S1(=O)OC(c2ccc(O)c(Cl)c2)(c2ccc(O)c(Cl)c2)c2ccccc21,102%,123%,78.4%,103%,111%,77.8%,95.9%,99.5%,100%,114%
CN1CCC(CNc2ccc3ncc(-c4cccc(OC(F)(F)F)c4)n3n2)CC1,-35.2% (active),-46.1% (active),-75.1% (active),-48.6% (active),-89.2% (active),-20.6% (active),-99.1% (active),-95% (active),-83.5% (active),-86.4% (active)
Cc1ccc(NC(=O)NC(=O)CSc2nc3ccccc3nc2C)cc1,89%,67.5%,70.8%,80.8%,84.2%,67%,38.7%,52.5%,58.8%,75.2%
C=CC(=O)N1CCC(Oc2cc3c(Nc4ccc(Cl)c(Cl)c4F)ncnc3cc2OC)CC1,21.2%,-16.4% (active),-18.4% (active),32.4%,32.8%,14.2%,18.7%,20.7%,-66.1% (active),63.3%
CO[C@@H](C(=O)N1Cc2[nH]nc(NC(=O)c3ccc(N4CCN(C)CC4)cc3)c2C1)c1ccccc1,74.2%,-34.7% (active),-85.5% (active),28.3%,16%,26.5%,-20.5% (active),30.6%,-89% (active),45.5%
N#Cc1c(NC(=O)c2cccs2)[n+]([O-])c2ccc(F)cc2[n+]1[O-],74.6%,97.6%,81.1%,98%,93.2%,77.3%,2.84% (active),83.2%,89.9%,112%
COC(=O)CCCNc1c(-c2c(O)c(O)cc3c(O)c(-c4c(C)cc5c(-c6nc7ccccn7c6NCCCC(=O)OC)c(O)c(O)cc5c4O)c(C)cc23)nc2ccccn12,76.9%,48.8%,19.9%,21.4%,14%,52.7%,76.2%,41.4%,18%,39.7%
COc1ccc(-n2c(=O)c3ccccc3n(Cc3ccc(C(=O)NO)cc3)c2=O)cc1,61.3%,29.6%,11%,18.1%,-40.2% (active),-24.6% (active),6.91% (active),-30.8% (active),-71.5% (active),-17.4% (active)
CC(N)C(Cc1ccc(Cl)cc1)c1ccc(Cl)cc1 (stereo not given),69.3%,-21.9% (active),48.6%,82.4%,5.91% (active),37.5%,90.1%,92.4%,74.3%,62.6%
C/C=C/C=N/NC(=S)Nc1ccccc1,99%,106%,80.8%,102%,88.4%,88.2%,104%,89.5%,88.6%,97.5%
CNc1ncc2cc(-c3cc(NC(=O)NCCC(C)(C)C)c(F)cc3C)c(C)nc2n1,19%,3.91% (active),-16.9% (active),23.6%,16%,49.1%,23.6%,-7.93% (active),-34.1% (active),-6.47% (active)
COCC(=O)NC/C=C/c1ccc2ncnc(Nc3ccc(Oc4ccc(C)nc4)c(C)c3)c2c1,33.3%,12.2%,57.2%,77.9%,62.9%,74.1%,13.1%,7.95% (active),31.7%,12.2%
Nc1ncnc2c1ccn2-c1cccc(NC(=O)c2ccc(N3CCOCC3)c(C(F)(F)F)c2)c1,31.5%,38.2%,67.3%,95.7%,39.5%,35.6%,41.6%,43.4%,41.2%,81.2%
CN(C)C/C=C/C(=O)Nc1cc2c(Nc3ccc(F)c(Cl)c3)ncnc2cc1O[C@H]1CCOC1,-6.21% (active),-2.13% (active),-1.97% (active),8.32% (active),-3.99% (active),5.5% (active),-81.4% (active),-42.3% (active),-73.5% (active),-57.5% (active)
N#Cc1c(NC(=O)c2ccco2)[n+]([O-])c2cc(F)c(F)cc2[n+]1[O-],70.5%,93.6%,83.3%,85.7%,92.3%,80.7%,61.3%,88.4%,83.4%,94.5%
Cn1cc(-c2ncnc3ccc(-c4cnc(Cl)c(NS(C)(=O)=O)c4)cc23)c2ccccc21,13.2%,11.7%,-14.9% (active),27.7%,24.4%,20.1%,-14.6% (active),-18.8% (active),9.88% (active),0.439% (active)
COC[C@@H](C)n1c(C2CCOCC2)nc2c1C1C=C(OC)C(c3c(C)noc3C)=CC1N=C2 (stereo not given in full),30.7%,17.4%,2.03% (active),46.3%,69%,38.2%,38.7%,18.5%,19.6%,65.4%
Cc1cc(C(=O)Nc2cc(Oc3ccc4nc(NC(=O)C5CC5)cn4n3)ccc2C)n(C)n1,44.1%,4.61% (active),7.99% (active),33.5%,13.3%,49.8%,23.6%,-16.9% (active),-20.1% (active),0.461% (active)
CC1(C=O)NC(=O)NC1=O (stereo not given),101%,99.2%,92.8%,103%,82%,88%,102%,99.2%,100%,112%
CCCCCCCC(=O)SCC/C=C/[C@@H]1CC(=O)NCc2cc(ccn2)C2=N[C@@](C)(CS2)C(=O)N[C@@H](C(C)C)C(=O)O1,1.6% (active),1.74% (active),31.8%,10.2%,-55.7% (active),16.4%,-95.3% (active),-56.8% (active),-95.1% (active),-24.7% (active)
Cc1cc2c(-c3nc4ccccn4c3N)c(O)c(O)cc2c(O)c1-c1c(C)cc2c(-c3nc4ccccn4c3N)c(O)c(O)cc2c1O,17.8%,8.01% (active),18%,12.8%,8% (active),16.3%,-7.68% (active),5.54% (active),7.21% (active),38.3%
Nc1ccc(S(=O)(=O)O)c2cc(S(=O)(=O)O)cc(O)c12,101%,108%,113%,105%,108%,97.8%,103%,112%,90.2%,97.1%
